Measured values taken from PubChem BioAssay (NCI).
Compounds without any hit were thinned out: in the full panel of roughly 79,000, 15% have a hit. Active and inactive are the calls of the source. No stated cut-off is given here; in the data, active means growth inhibition above about 70%; inactive means the rest.

Experiments:
[1] = NCI Yeast Anticancer Drug Screen. Data for the rad52 strain (AID 147);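 further: 0% = growth of vehicle-treated control cultures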; details: S. cerevisiae rad52 mutant growth inhibition, active compounds read high
Outline: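 Inhibition of yeast growth, referenced to vehicle controls, was the measured output for a strain with defective DNA damage repair.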

[2] = NCI Yeast Anticancer Drug Screen. Data for the wt1 strain (AID 149);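 further: 0% = growth of vehicle-treated wt1 cultures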; details: S. cerevisiae wt1 strain (SPY 50644) growth inhibition, active compounds read high
Outline: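 Using yeast strain wt1, compound-induced growth inhibition was determined against vehicle-treated cultures.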

[3] = NCI Yeast Anticancer Drug Screen. Data for the rad50EPP+ strain (AID 151);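 further: 0% = growth of vehicle-treated control cultures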; details: S. cerevisiae rad50 mutant strain, active compounds read high
Outline: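 Genetically defined yeast (rad50EPP+, DNA damage repair alteration) is grown with compound, and inhibition of growth is expressed relative to vehicle-treated controls.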

[4] = NCI Yeast Anticancer Drug Screen. Data for the mgt1 strain (AID 153); details: S. cerevisiae mgt1 mutant growth inhibition, active compounds read high
Outline: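 In the mgt1 strain, test compounds were added and growth inhibition was determined relative to vehicle-treated controls.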

[5] = NCI Yeast Anticancer Drug Screen. Data for the rad50 strain (AID 155);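 further: 0% = growth of vehicle-only cultures of the same strain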; details: S. cerevisiae rad50 strain growth inhibition, active compounds read high
Outline: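 Relative growth inhibition (compound vs vehicle) was measured in yeast with a defined repair-gene alteration.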

[6] = NCI Yeast Anticancer Drug Screen. Data for the mec2-1 strain (AID 157); details: S. cerevisiae mec2-1 strain, active compounds read high
Outline: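 Each compound was tested on mec2-1 yeast, a strain altered in DNA damage repair or cell cycle control. Growth inhibition is reported relative to vehicle.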

[7] = NCI Yeast Anticancer Drug Screen. Data for the rad14 strain (AID 159);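 further: 0% = growth of vehicle-treated control cultures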; details: S. cerevisiae rad14 strain growth inhibition, active compounds read high
Outline: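 Screen for anticancer potential: a yeast strain altered in DNA damage repair is grown with compound, and reduced growth is quantified against vehicle controls.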

[8] = NCI Yeast Anticancer Drug Screen. Data for the sgs1 mgt1 strain (AID 161);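 further: 0% = growth of cultures given vehicle only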; details: S. cerevisiae sgs1 mgt1 strain, active compounds read high
Outline: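 Inhibition of yeast growth, normalised to vehicle-treated controls, is reported for a strain bearing genetic alterations in DNA damage repair.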

[9] = NCI Yeast Anticancer Drug Screen. Data for the CLN2oe strain (AID 163);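 further: 0% = growth of vehicle-only control cultures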; details: S. cerevisiae CLN2oe strain, active compounds read high
Outline: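 First, the altered yeast strain was treated with each compound; second, its growth was measured; finally, inhibition was derived by comparison with vehicle controls.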

[10] = NCI Yeast Anticancer Drug Screen. Data for the cln2 rad14 strain (AID 165);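 further: 0% = growth equal to vehicle treated cultures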; details: S. cerevisiae cln2 rad14 strain, active compounds read high
Outline: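 Test compounds were added to cln2 rad14 yeast cultures; inhibition of growth was then determined by comparison with vehicle treatment.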

[11] = NCI Yeast Anticancer Drug Screen. Data for the bub3 strain (AID 167); details: S. cerevisiae bub3 mutant strain, active compounds read high
Outline: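 Screening used yeast with an engineered genetic alteration affecting cell cycle control. Compound-exposed cultures were compared with vehicle cultures, and reduced growth was taken as inhibition.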

[12] = NCI Yeast Anticancer Drug Screen. Data for the mlh1 strain (AID 171);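 further: 0% = growth of vehicle-treated control cultures of the same strain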; details: S. cerevisiae mlh1 strain growth inhibition, active compounds read high
Outline: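 Inhibition values reflect reduced yeast growth in the presence of compound, referenced to vehicle controls, using a strain chosen for its alteration in DNA repair or cell cycle control.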

[13] = NCI Yeast Anticancer Drug Screen. Data for the sgs1 strain (AID 173);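 further: 0% = growth of vehicle-only control cultures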; details: S. cerevisiae sgs1 mutant, active compounds read high
Outline: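 Vehicle-treated cultures served as reference for growth inhibition of a yeast strain altered in DNA damage repair or cell cycle control after compound exposure.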

[14] = NCI Yeast Anticancer Drug Screen. Data for the mlh1 rad18 strain (AID 175); details: S. cerevisiae mlh1 rad18 strain growth inhibition, active compounds read high
Outline: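 Inhibition values reflect reduced growth of mutant yeast versus vehicle-treated controls following compound exposure; the mutations affect DNA damage repair.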

[15] = NCI Yeast Anticancer Drug Screen. Data for the rad18 strain (AID 177); details: S. cerevisiae rad18 mutant growth inhibition, active compounds read high
Outline: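 Steps: expose repair-mutant yeast to compound; measure growth; express as inhibition relative to vehicle control.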

[16] = at 5.0 µM (retest, dose inferred, filed as 0.5)
[17] = at 50.0 µM (retest, dose inferred, filed as 5.0)

Measured: growth inhibition

CC1(Cl)CC(C)(/C=C/Cl)C(Cl)CC1Cl (stereo not drawn)
inactive: [1]; at 1.2 µM 6% | [1]; at 3.7 µM 8% | [1]; at 11.0 µM 13% | [1]; at 33.0 µM 22% | [1]; at 100.0 µM 43% | [2]; at 1.2 µM 3% | [2]; at 3.7 µM 3% | [2]; at 11.0 µM 3% | [2]; at 33.0 µM 10% | [2]; at 100.0 µM 35% | [3]; at 1.2 µM 2% | [3]; at 3.7 µM 0% | [3]; at 11.0 µM 6% | [3]; at 33.0 µM 15% | [3]; at 100.0 µM 24% | [4]; at 1.2 µM 2% | [4]; at 3.7 µM 1% | [4]; at 11.0 µM 3% | [4]; at 33.0 µM 5% | [4]; at 100.0 µM 43% | [5]; at 1.2 µM -1% | [5]; at 3.7 µM -8% | [5]; [16] 12% | [5]; at 11.0 µM -3% | [5]; at 33.0 µM 28% | [5]; [17] -8% | [5]; at 50.0 µM 58.6% | [5]; at 100.0 µM 48% | [6]; at 1.2 µM 5% | [6]; at 3.7 µM 3% | [6]; [16] 9% | [6]; at 11.0 µM 6% | [6]; at 33.0 µM 20% | [6]; [17] 7% | [6]; at 50.0 µM 19.1% | [6]; at 100.0 µM 46% | [7]; at 1.2 µM 4% | [7]; at 3.7 µM 1% | [7]; at 11.0 µM 5% | [7]; at 33.0 µM 16% | [7]; at 100.0 µM 48% | [8]; [16] 1% | [8]; [17] -17% | [8]; at 50.0 µM 51% | [9]; at 1.2 µM 3% | [9]; at 3.7 µM 5% | [9]; at 11.0 µM 8% | [9]; at 33.0 µM 23% | [9]; at 100.0 µM 49% | [10]; [16] 40% | [10]; [17] -20% | [10]; at 50.0 µM 45% | [11]; at 1.2 µM 2% | [11]; at 3.7 µM 0% | [11]; [16] -3% | [11]; at 11.0 µM 2% | [11]; at 33.0 µM 12% | [11]; [17] -8% | [11]; at 50.0 µM 15.4% | [11]; at 100.0 µM 31% | [12]; at 1.2 µM 2% | [12]; at 3.7 µM 1% | [12]; at 11.0 µM 4% | [12]; at 33.0 µM 14% | [12]; at 100.0 µM 41% | [13]; at 1.2 µM 4% | [13]; at 3.7 µM 2% | [13]; at 11.0 µM 2% | [13]; at 33.0 µM 28% | [13]; at 100.0 µM 64% | [14]; [16] 8% | [14]; [17] -23% | [15]; at 1.2 µM 5% | [15]; at 3.7 µM 5% | [15]; at 11.0 µM 12% | [15]; at 33.0 µM 30% | [15]; at 100.0 µM 48%
active: [14]; at 50.0 µM 79.4%
